# Results filed as inconclusive are left out. Calls of active or inactive are those of the source. Rule for the calls: active = hit-call score of the fitted dose curve at least 0.9, where 1 is the maximum; inconclusive = response in the unintended direction; inactive = score below 0.9.
# What was measured:
# [1] = target: human Opioid Receptor Mu (Opiate Mu), OPRM1 (gene 4988) (UniProt P35372); test: NVS_GPCR_hOpiate_mu: NovaScreen (NVS) G Protein-Coupled Receptor Assay for human Opioid Receptor Mu (Opiate Mu) (AID 2283290);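 note: hits lower bound tracer signal versus DMSO meaning displacement of the ligand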
# In short: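 Primary screen in duplicate at 25 uM, with actives followed in concentration series. CHO-derived receptor membranes, cell-free; bound radioligand read by scintillation counting after filtration at 2.5 h, decrease scored against DMSO.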
# [2] = target: Sodium channel protein type 1 subunit alpha (Rattus norvegicus) (UniProt P04774); test: NVS_IC_rNaCh_site2: NovaScreen (NVS) Ion Channel Assay for rat Sodium Channel, Site 2 (NaCh) (AID 2283322);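 note: hit means loss of radioligand binding signal relative to DMSO so AC50 marks displacement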
# In short: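 Membranes: rat forebrain. Format: competitive radioligand displacement, filter separation, scintillation readout, 1 h exposure. Primary screen in duplicate at 25 uM; actives retested in concentration series.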
# [3] = target: rat Thyrotropin Releasing Hormone Receptor (TRH), Trhr (gene 25570) (UniProt Q01717); test: NVS_GPCR_rTRH: NovaScreen (NVS) G Protein-Coupled Receptor Assay for rat Thyrotropin Releasing Hormone Receptor (TRH) (AID 2283329);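 note: hit means lower bound tracer signal versus DMSO baseline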
# In short: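 Competitive radioligand binding on rat forebrain membrane preparations, with filtration and scintillation readout after 4 h. Primary testing in duplicate at 25 uM; actives confirmed in concentration-response. DMSO defined baseline.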
# [4] = NVS_IC_rCaBTZCHL: NovaScreen (NVS) Ion Channel Assay for Calcium Channel, Type L, Benzothiazepine Site (CaBTZCHL) (AID 2283337)
# In short: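 Radioligand binding to the benzothiazepine site of L-type Ca channels in rat cortical membranes (cell-free), 1.5 h after dosing; filter-based scintillation counting. Loss of signal relative to DMSO baseline; primary single-concentration screen at 25 uM, actives then run in concentration series.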
# [5] = target: rat Adrenergic Receptor, Alpha 2 (Adra2), Non-selective Binding, Adra2a (gene 25083) (UniProt P22909); test: NVS_GPCR_rAdra2_NonSelective: NovaScreen (NVS) G Protein-Coupled Receptor Assay for rat Adrenergic Receptor, Alpha 2 (Adra2), Non-selective Binding (AID 2283299)
# In short: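 Rat cortical membranes, radioligand competitive displacement read by filter-based scintillation counting 1.25 hours after dosing. Primary screen in duplicate at 25 uM; actives followed up in concentration series.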
# rat Thyrotropin Releasing Hormone Receptor (TRH), Trhr (gene 25570), sequence (Q01717 whole entry, looked up): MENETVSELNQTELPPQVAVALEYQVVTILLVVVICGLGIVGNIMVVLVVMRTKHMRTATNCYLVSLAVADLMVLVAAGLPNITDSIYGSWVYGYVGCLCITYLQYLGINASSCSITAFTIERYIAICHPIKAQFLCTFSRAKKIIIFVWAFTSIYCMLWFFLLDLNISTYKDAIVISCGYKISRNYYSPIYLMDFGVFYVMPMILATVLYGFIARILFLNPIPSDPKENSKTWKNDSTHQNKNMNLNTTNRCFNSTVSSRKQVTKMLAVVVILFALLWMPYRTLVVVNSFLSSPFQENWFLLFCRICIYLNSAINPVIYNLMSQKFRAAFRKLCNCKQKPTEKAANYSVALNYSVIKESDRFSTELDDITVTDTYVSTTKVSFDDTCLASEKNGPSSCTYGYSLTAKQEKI
# rat Adrenergic Receptor, Alpha 2 (Adra2), Non-selective Binding, Adra2a (gene 25083), sequence (P22909 whole entry, looked up): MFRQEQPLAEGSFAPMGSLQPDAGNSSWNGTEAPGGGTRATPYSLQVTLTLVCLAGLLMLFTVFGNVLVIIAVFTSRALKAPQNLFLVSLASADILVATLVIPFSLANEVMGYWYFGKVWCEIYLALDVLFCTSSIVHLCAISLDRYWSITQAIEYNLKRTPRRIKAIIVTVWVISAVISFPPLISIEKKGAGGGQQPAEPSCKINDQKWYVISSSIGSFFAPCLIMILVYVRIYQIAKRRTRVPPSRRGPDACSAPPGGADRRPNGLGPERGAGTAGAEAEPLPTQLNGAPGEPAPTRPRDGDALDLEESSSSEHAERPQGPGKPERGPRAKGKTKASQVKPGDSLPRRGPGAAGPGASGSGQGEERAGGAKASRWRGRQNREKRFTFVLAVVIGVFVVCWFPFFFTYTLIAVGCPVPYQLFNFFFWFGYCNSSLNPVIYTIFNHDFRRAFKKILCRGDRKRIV
# human Opioid Receptor Mu (Opiate Mu), OPRM1 (gene 4988), sequence (P35372 whole entry, looked up): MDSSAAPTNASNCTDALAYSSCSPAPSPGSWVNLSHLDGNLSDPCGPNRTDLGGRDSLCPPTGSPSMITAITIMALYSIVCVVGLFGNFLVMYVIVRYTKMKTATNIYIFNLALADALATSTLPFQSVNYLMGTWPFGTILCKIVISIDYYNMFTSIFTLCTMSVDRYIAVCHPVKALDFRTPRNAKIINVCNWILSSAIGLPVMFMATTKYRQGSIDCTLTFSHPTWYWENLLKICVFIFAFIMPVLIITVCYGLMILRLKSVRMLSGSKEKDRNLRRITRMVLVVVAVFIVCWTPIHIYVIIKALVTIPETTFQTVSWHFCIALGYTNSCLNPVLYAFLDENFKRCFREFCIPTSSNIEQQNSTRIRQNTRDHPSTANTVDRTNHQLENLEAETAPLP
structure (smiles),measurement,setting,value
Nc1cc([N+](=O)[O-])ccc1Cl,outcome,[1],inactive
Cc1cccc(C)c1C,outcome,[2],inactive
CCCC/C=C\CCCCCCCCCC=O,outcome,[3],inactive
O=P(c1ccccc1)(c1ccccc1)c1ccccc1,AC50,[2],8.17 µM (active)
same,outcome,[4],inactive
NCCCN1CCOCC1,outcome,[3],inactive
CCn1c2ccccc2c2cc(N)ccc21,AC50,[5],25 µM (active)
CC1COc2ccccc2N1C(=O)C(Cl)Cl (stereo not drawn),outcome,[4],inactive
